Experimental data published in PubChem BioAssay AID1159580 (chemical genetic matrix, 2015).
Hit rate of the full screen: of about 5,500 compounds, about 2,000 (36%) were called active. Inconclusive results (about 18%) are left out. Rule as the data show it: active = normalized growth mostly below about 0.91 (no sharp cut-off); inconclusive = no clear call, values can overlap the other calls; inactive = mostly above about 0.92. The list shows a part of the results.

Experiment: chemical genetic growth profiling, strain panel (AID 1159580);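 also: tested at 20 µM; growth read once vehicle control cultures reached saturation at 30 °C; 1 = growth at the plate median or of vehicle wells; lower values mean less growth of the strain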
Details: S. cerevisiae deletion strains, growth OD
[1] = locus YAL013W, strain DEP1, active compounds read low
[2] = locus YDL101C, strain DUN1, active compounds read low
[3] = locus YDR150W, strain NUM1, active compounds read low
[4] = locus YEL061C, strain CIN8, active compounds read low
[5] = locus YGR078C, strain PAC10, active compounds read low
[6] = locus YHR030C, strain SLT2, active compounds read low
[7] = locus YHR087W, strain rtc3, active compounds read low
[8] = locus YJR043C, strain POL32, active compounds read low
[9] = locus YJR075W, strain HOC1, active compounds read low
[10] = locus YLR039C, strain RIC1, active compounds read low
[11] = locus YLR058C, strain SHM2 (second series), active compounds read low
[12] = locus YLR085C, strain ARP6, active compounds read low
[13] = locus YLR262C, strain YPT6, active compounds read low
[14] = locus YML094W, strain GIM5, active compounds read low
[15] = locus YMR219W, strain ESC1, active compounds read low
[16] = locus YMR263W, strain SAP30, active compounds read low
[17] = locus YNL153C, strain GIM3, active compounds read low
[18] = locus YNL298W, strain CLA4 (second series), active compounds read low
[19] = locus YNL322C, strain KRE1, active compounds read low
[20] = locus YNR030W, strain Alg12, active compounds read low
[21] = locus YPL055C, strain LGE1, active compounds read low
[22] = locus YPL241C, strain CIN2, active compounds read low
[23] = locus YPR135W, strain CTF4, active compounds read low

Measured: normalized growth

O=C(O)c1oc(C(=O)O)c(OCc2ccccc2)c1OCc1ccccc1
inactive: [1] 1.01 | locus YBR229C, strain ROT2, active compounds read low 1.02 | locus YCL061C, strain MRC1, active compounds read low 0.984 | [2] 0.973 | locus YDL134C, strain PPH21, active compounds read low 0.998 | [3] 0.973 | [4] 1.01 | [5] 0.976 | [6] 0.963 | [7] 1.03 | [8] 0.965 | [9] 0.988 | [10] 0.993 | [11] 1.02 | [12] 1.01 | [13] 0.981 | [14] 1.03 | [15] 0.997 | [16] 0.997 | locus YMR307W, strain GAS1, active compounds read low 1.03 | [17] 0.988 | [18] 0.986 | [19] 0.963 | [20] 0.998 | [21] 1.07 | [22] 1.01 | [23] 1

OCC(O)Cn1c2ccccc2c2ccccc21 (stereo not drawn)
inactive: [1] 1.01 | [2] 1.04 | [3] 1.03 | [4] 0.986 | [5] 1.02 | locus YGR229C, strain SMI1, active compounds read low 0.994 | [6] 1.07 | [7] 0.953 | locus YJL187C, strain SWE1, active compounds read low 1 | [8] 0.987 | [9] 1.01 | [10] 0.982 | [11] 0.988 | [12] 0.97 | [13] 0.959 | [14] 0.975 | [15] 0.986 | [16] 1.01 | [17] 1.02 | [18] 0.984 | [19] 0.999 | [20] 0.977 | locus YOL006C, strain TOP1, active compounds read low 1 | [21] 0.932 | [22] 0.985 | [23] 1.02

OC(COCc1ccccc1)Cn1c2ccccc2c2ccccc21 (stereo not drawn)
inactive: locus YAR019C, strain CDC15, active compounds read low 0.951 | locus YBL105C, strain PKC1, active compounds read low 0.95 | locus YBR135W, strain CKS1, active compounds read low 0.951 | locus YBR136W, strain MEC1, active compounds read low 0.952 | locus YBR160W, strain CDC28, active compounds read low 0.955 | locus YDL017W, strain CDC7, active compounds read low 0.953 | locus YDL028C, strain MPS1, active compounds read low 0.951 | [2] 0.98 | locus YDL108W, strain KIN28, active compounds read low 0.952 | locus YDL132W, strain cdc53, active compounds read low 0.952 | locus YDL214C, strain PRR2, active compounds read low 0.903 | locus YDR052C, strain DBF4, active compounds read low 0.965 | locus YDR054C, strain cdc34, active compounds read low 0.939 | locus YDR226W, strain ADK1, active compounds read low 0.965 | locus YDR477W, strain SNF1, active compounds read low 0.888 | locus YER123W, strain YCK3, active compounds read low 0.888 | locus YER133W, strain GLC7, active compounds read low 0.876 | locus YFL009W, strain cdc4, active compounds read low 0.964 | locus YFL029C, strain CAK1, active compounds read low 0.947 | locus YFR003C, strain YPI1, active compounds read low 0.947 | locus YFR019W, strain FAB1, active compounds read low 0.954 | locus YFR028C, strain CDC14, active compounds read low 0.96 | locus YGR040W, strain KSS1, active compounds read low 0.888 | locus YGR052W, strain FMP48, active compounds read low 0.874 | locus YGR092W, strain DBF2, active compounds read low 0.838 | locus YHR079C, strain IRE1, active compounds read low 0.729 | locus YHR082C, strain KSP1, active compounds read low 0.91 | locus YHR205W, strain SCH9, active compounds read low 0.936 | locus YIL147C, strain SLN1, active compounds read low 0.953 | locus YJL095W, strain BCK1, active compounds read low 0.866 | locus YJL128C, strain PBS2, active compounds read low 0.917 | locus YJL157C, strain FAR1, active compounds read low 0.882 | locus YJR016C, strain ILV3, active compounds read low 0.953 | locus YJR066W, strain TOR1 (second series), active compounds read low 0.917 | locus YJR066W, strain TOR1, active compounds read low 0.886 | locus YKL048C, strain ELM1, active compounds read low 0.973 | locus YKL067W, strain YNK1, active compounds read low 0.905 | locus YKL101W, strain HSL1, active compounds read low 0.891 | locus YKL193C, strain SDS22, active compounds read low 0.953 | locus YKL203C, strain TOR2, active compounds read low 0.877 | locus YLR133W, strain CKI1, active compounds read low 0.893 | locus YLR403W, strain SFP1, active compounds read low 0.907 | locus YML070W, strain DAK1, active compounds read low 0.876 | locus YMR001C, strain CDC5, active compounds read low 0.944 | locus YMR205C, strain PFK2 (second series), active compounds read low 0.939 | locus YMR277W, strain FCP1, active compounds read low 0.955 | locus YNL006W, strain LST8, active compounds read low 0.946 | locus YNL020C, strain ARK1, active compounds read low 0.881 | locus YNL161W, strain CBK1, active compounds read low 0.947 | locus YNL183C, strain NPR1, active compounds read low 0.885 | locus YNL207W, strain RIO2, active compounds read low 0.946 | locus YNL222W, strain SSU72, active compounds read low 0.958 | locus YNL307C, strain MCK1 (second series), active compounds read low 0.885 | locus YOL078W, strain AVO1, active compounds read low 0.959 | locus YOL136C, strain PFK27, active compounds read low 0.898 | locus YOR061W, strain CKA2, active compounds read low 0.924 | locus YOR119C, strain RIO1, active compounds read low 0.933 | locus YOR231W, strain MKK1, active compounds read low 0.837 | locus YOR329C, strain SCD5, active compounds read low 0.952 | locus YPL031C, strain PHO85, active compounds read low 0.845 | locus YPL204W, strain HRR25, active compounds read low 0.791 | locus YPL209C, strain IPL1, active compounds read low 0.955 | locus YPR025C, strain CCL1, active compounds read low 0.953 | locus YPR106W, strain ISR1, active compounds read low 0.95 | locus YPR111W, strain DBF20, active compounds read low 0.933 | strain NNK1, active compounds read low 0.932 | strain TSCII, active compounds read low 0.945
active: [6] 0.632 | locus YLR113W, strain HOG1, active compounds read low 0.769 | locus YPL256C, strain CLN2, active compounds read low 0.792
